Test results: PubChem BioAssay AID1240 (Sanford-Burnham Center for Chemical Genomics, 2008)
Out of some 50,000 compounds screened, about 800 (1.6%) showed an effect of 50% or more. The sample holds strong results, similar compounds and a random draw of the others, so the mix is not that of the screen.

Each molecule was assayed against Bcl-2-like protein 10 (Homo sapiens) (UniProt Q9HD36) (assay: TR3 peptide-Bcl-B binding displacers, biochemical primary FP assay, phenotype converters (AID 1240;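 note: 0% = Bcl-B with tracer peptide and DMSO and 100% = tracer peptide lacking Bcl-B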)). Details: GST-Bcl-B / FITC-TR3 peptide fluorescence polarization; stronger effect = higher value; compound at 3.75 mg/L.
Chain of Bcl-2-like protein 10 (Homo sapiens) (Q9HD36 whole entry, looked up): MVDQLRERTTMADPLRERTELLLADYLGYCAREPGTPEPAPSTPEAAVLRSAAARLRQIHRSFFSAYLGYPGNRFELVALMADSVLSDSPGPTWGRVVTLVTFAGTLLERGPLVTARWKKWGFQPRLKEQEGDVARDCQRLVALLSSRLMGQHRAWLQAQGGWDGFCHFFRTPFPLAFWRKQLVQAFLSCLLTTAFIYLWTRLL
In the case of CCOC(=O)C1=C(C)N=c2s/c(=C\c3ccc(N4CCOCC4)o3)c(=O)n2C1c1ccc(SC)cc1 (centres undefined), the displacement is reported as -55.4%.
Molecule COc1cc(C=NN2CCN(Cc3ccc(C)cc3C)CC2)cc(Br)c1O has a displacement of 10.3%.
O=C1N/C(=N/N=C/c2ccccc2O)SC1Cc1ccccc1 (centres undefined) gave a displacement of 1.4%.
COc1ccc(C2C(C(=O)c3cccs3)=C(O)C(=O)N2c2nncs2)cc1OC (centres undefined) gave a displacement of 84.6%.
For CCOC(=O)C1=C(O)/C(=C/c2ccccc2)SC1=Nc1ccc([N+](=O)[O-])cc1, the displacement was -0.9%.
For C/C(=N\N=C1\NC(=O)C(CC(=O)NCc2ccccc2)S1)C(C)C (centres undefined), the displacement was 0.3%.
Molecule COc1cc(/C=C/C(=O)c2c(C)cc(C)[nH]c2=O)cc(OC)c1OC has a displacement of 8.5%.
In the case of CCN(CC)c1ccc(C=C(C(C)=O)C(C)=O)c(OC(C)=O)c1, the displacement is reported as 48.6%.
O=C(NC1CCCCC1)c1ccc([N+](=O)[O-])cc1 gave a displacement of 0.7%.
In the case of COc1cc2c(cc1NS(=O)(=O)c1ccc([N+](=O)[O-])cc1)oc1ccccc12, the displacement is reported as -2.9%.
Molecule COc1ccc(/C=N\N2CCN(c3ccccc3OC)CC2)cc1OC has a displacement of -6.7%.
Cc1ccc2nsnc2c1NC(=O)c1ccc(-c2ccc([N+](=O)[O-])cc2)o1 gave a displacement of 16.6%.
Work on C=CCN1C(=O)/C(=C\c2ccc(OCc3ccccc3)c(OCC)c2)SC1=S yielded a displacement of 49.5%.
Molecule CCOC(=O)C1=C(C)N=c2s/c(=C\c3ccc(O)c(OC)c3)c(=O)n2C1c1ccc(OC)cc1 (centres undefined) has a displacement of 4.2%.
CN1C(=O)NC(=O)/C(=C/c2ccc(-c3ccc(Cl)cc3Cl)o2)C1=O showed a displacement of 72.6%.
Cc1ccc(/C=C2\N=C(c3ccc(Cl)cc3)OC2=O)cc1 showed a displacement of 0%.
Cc1ccc(N2C(=O)NC(=O)/C(=C\c3ccsc3)C2=O)cc1 showed a displacement of 66.1%.
O=C(CCN1C(=O)c2ccccc2C1=O)NC1CCCC1 gave a displacement of 8.5%.
Molecule CC(=O)Nc1ccc2oc(-c3ccc4nc(NC(C)=O)sc4c3)nc2c1 has a displacement of -4.1%.
With COCCOC(=O)c1c(C)oc2ccc(OCc3c(F)c(F)c(F)c(F)c3F)cc12 the displacement was 10.8%.
For COc1cc(/C=N/N2C(=O)c3ccccc3C2=O)c([N+](=O)[O-])cc1OC, the displacement was -1.8%.
For COc1ccc(/C=C2/Sc3ccccc3C2=O)cc1[N+](=O)[O-], the displacement was -5.3%.
O=C(O)CCCCCN1C(=O)C(=O)/C(=C(/O)c2ccccc2)C1c1ccc([N+](=O)[O-])cc1 (centres undefined) was tested, and the displacement was -3.9%.
CCc1cc(C)cc(OCCn2cc(/C=C3/SC(=S)NC3=O)c3ccccc32)c1 gave a displacement of 78.8%.
For CC(=O)N=c1cccc(NC(C)=O)n1O, the displacement was 5.8%.
Work on CC(C)(C)C(=O)Nc1cccc(C(=O)NCc2ccc(CNC(=O)c3cccc(NC(=O)C(C)(C)C)c3)cc2)c1 yielded a displacement of 9.9%.
Molecule O=C(CCCN1C(=O)/C(=C/c2ccccc2)SC1=S)Nc1nccs1 has a displacement of 11.2%.
COc1ccc(NC(=O)c2c(NC(=O)c3ccccc3)sc3c2CCCC3)cc1 was tested, and the displacement was 5.7%.
CC(=O)Oc1ccc2c(C)c(C)c(=O)oc2c1 showed a displacement of 6.4%.
COC(=O)CSc1nc(NC(C)=O)nc(C)c1Br showed a displacement of 4.5%.
With COc1cccc(C(=O)Nc2ccc(Cl)c(-c3nc4cc(Cl)ccc4o3)c2)c1 the displacement was 105%.
Molecule CCN1C(=O)/C(=C\c2cccc(OCCOc3cccc(OC)c3)c2)SC1=S has a displacement of 3.4%.
For COc1ccc(Cl)cc1NS(=O)(=O)c1cccc([N+](=O)[O-])c1, the displacement was 72.8%.
Molecule CC(Cc1ccccc1)NC(=O)CC(c1ccccc1)c1ccc(O)c(Cl)c1Cl (centres undefined) has a displacement of 2.6%.
Cc1ccc(/C(O)=C/c2nc3ccccc3oc2=O)o1 gave a displacement of 116%.
O=C(Nc1ccc(F)cc1)c1ccco1 was tested, and the displacement was 12.9%.
COCCOC(=O)c1ccc(NC(=O)COc2ccc3c(C)cc(=O)oc3c2)cc1 was tested, and the displacement was 90.3%.
Molecule CCOc1cc(C2CC(=O)NC(C)=C2C(=O)OC)cc(Br)c1OC (centres undefined) has a displacement of 10.6%.
Cc1ccc(C(=O)Nc2c(C(=O)N3CCC(Cc4ccccc4)CC3)cnn2-c2ccccc2)cc1 gave a displacement of -8.3%.
For O=C(O)c1cccc2c1NC(c1ccc(Cl)cc1)C1CC=CC21 (centres undefined), the displacement was 148%.
Molecule O=C(Nc1ccc(-c2nnc(-c3ccccc3)o2)cc1)c1cccs1 has a displacement of 15.3%.
CC(=O)c1cccc(N2C(=O)C3CCCCC3C2=O)c1 (centres undefined) was tested, and the displacement was -12.9%.
Molecule COc1ccc(C(=O)N2CCN(c3cccc(C)c3C)CC2)c(OC)c1 has a displacement of -4.4%.
In the case of CCOc1cc(/C=c2/sc3nc4ccccc4n3c2=O)cc(I)c1OCC, the displacement is reported as 77.3%.
For O=C1NC(=S)N(c2ccc(Br)cc2)C(=O)/C1=C\c1ccc(-c2ccc([N+](=O)[O-])cc2)o1, the displacement was 16.2%.
Molecule COc1ccc(CCNC(=O)/C=C\c2ccccc2)cc1OC has a displacement of 6.7%.
For COc1ccccc1N1C(=O)NC(=O)/C(=C/c2ccc(OC)c3ccccc23)C1=O, the displacement was 5.3%.
Cc1cccc(NC(=O)c2ccccc2NC(=O)c2cccs2)c1C gave a displacement of 9.5%.
With COc1ccc(OC)c(/C=c2\sc3nc4c(Br)c(C)c(C)cc4n3c2=O)c1 the displacement was 19.8%.
With O=C1/C(=C/c2ccc(Br)o2)SC(=S)N1c1cccc(C(F)(F)F)c1 the displacement was 21.6%.
CC(=O)Nc1cccc(-c2nc3cc(C)ccc3o2)c1C showed a displacement of 99.7%.
COc1c(Cl)cc(C(=O)Nc2cc(-c3nc4cc(Cl)ccc4o3)ccc2C)cc1Cl showed a displacement of 7.7%.
Work on O=C(Cc1ccc(Br)cc1)Nc1cc([N+](=O)[O-])ccc1Cl yielded a displacement of 4.4%.
For CCOC(=O)C1=C(C)N=c2s/c(=C\c3ccc(NC(C)=O)cc3)c(=O)n2C1c1ccc(OC)cc1 (centres undefined), the displacement was 116%.
Molecule O=c1[nH]c(/C=C/c2ccccc2)c([N+](=O)[O-])c(=O)[nH]1 has a displacement of 18.1%.
With CCCOc1c(I)cc(I)cc1/C=C(/C#N)c1nc2ccc(C)cc2[nH]1 the displacement was -4.9%.
Molecule Nc1c(Cl)cc2c(c1Oc1ccccc1)C(=O)c1ccccc1C2=O has a displacement of 8.6%.
For COc1ccc(-c2nc3ccccc3o2)cc1NC(=O)c1cc2ccccc2cc1OC, the displacement was -8.6%.
CCC1=NN2C(=N)/C(=C/c3ccc(-c4ccc(C)c(Cl)c4)o3)C(=O)N=C2S1 showed a displacement of 3.9%.
For CC(Oc1ccccc1)C(=O)N1CCC(Cc2ccccc2)CC1 (centres undefined), the displacement was 3.1%.
With COc1ccccc1NC(=O)c1cc(-c2cccs2)nc2ccccc12 the displacement was -3.7%.
c1ccc(C2=Nc3ccccc3NC(c3ccccc3)C2)cc1 (centres undefined) showed a displacement of -26.7%.
Molecule Cc1[nH]c2ccccc2c1/C=C/c1nc2ccccc2c(=O)n1Cc1ccccc1 has a displacement of -5.8%.
For CC(=O)N(C1=C(N2CCCCC2)C(=O)c2ccccc2C1=O)c1ccc(C)cc1, the displacement was 11.1%.
With CN(C)/C=C/C=C1C(=O)OC(C)(C)OC1=O the displacement was 0.3%.
Molecule CCOC(=O)C1=C(c2ccccc2)N=c2s/c(=C\c3cccc(O)c3)c(=O)n2C1c1cccc(OC)c1OC (centres undefined) has a displacement of 7.6%.
With CS(=O)(=O)N(Cc1ccc(C(=O)Nc2ccc(CC#N)cc2)cc1)c1ccccc1 the displacement was -7%.
In the case of COc1ccc(/C=C2/Sc3ccccc3C2=O)cc1Br, the displacement is reported as 116%.
CC(=O)Nc1cccc(NC(=O)c2cccc(I)c2)c1 showed a displacement of -1.5%.
With CC(=O)Oc1ccc(/C=C2\C=C(c3ccc(C)cc3)OC2=O)cc1 the displacement was 34.5%.
O=C(COc1ccc([N+](=O)[O-])cc1)Nc1cc(C(F)(F)F)cc(C(F)(F)F)c1 showed a displacement of -2.6%.
COc1cc([N+](=O)[O-])ccc1-c1ccc(/C=C2\C(=O)NC(=O)N(c3ccc(Cl)cc3)C2=O)o1 was tested, and the displacement was 14%.
With CCOc1ccc(-n2c(O)c(C=C3C=CC=N3)c(=O)[nH]c2=O)cc1 the displacement was 13.1%.
With CCn1c(O)c(/C=N/N=C2CCCC2)c2ccc(C3=NNC(=O)CC3)cc21 the displacement was 45.9%.
With Cc1ccc(N2C(=O)NC(=O)/C(=C\c3ccc(N4CCCCC4)o3)C2=O)cc1 the displacement was -139%.
Work on Cc1ccc2nc(-c3ccc(OCC(=O)N/N=C/c4ccc([N+](=O)[O-])o4)cc3)cc(-c3ccccc3)c2c1 yielded a displacement of -16.7%.
Molecule CCOC(=O)C1=C(C)N=c2s/c(=C/c3ccc(Cl)cc3)c(=O)n2C1c1ccccc1 (centres undefined) has a displacement of 90.8%.
With CNc1c(Cl)c(Cl)c(Cl)c2c1C(=O)c1ccccc1C2=O the displacement was 11.2%.
N#Cc1ccccc1NC(=O)c1ccc(-c2ccccc2)cc1 showed a displacement of 12.6%.
For COc1cccc2cc(-c3nc(-c4ccc(Cl)cc4Cl)cs3)c(=O)oc12, the displacement was -11.5%.
For CCOc1ccc(/C=C2\SC(=O)N(c3ccccc3)C2=O)cc1, the displacement was -1.9%.
Work on O=C(/C=C\Nc1ccc2c(c1)OCO2)c1ccc2c(c1)OCO2 yielded a displacement of 104%.
Work on CCCOc1cccc(C(=O)Nc2ccc(I)cc2Cl)c1 yielded a displacement of 10.7%.
Molecule Cc1ccc(/C(O)=C2\C(=O)C(=O)N(c3nncs3)C2c2cccc(Br)c2)cc1 (centres undefined) has a displacement of 18.7%.
In the case of CN1C(=O)NC(=O)/C(=C/c2cccn2-c2cccc([N+](=O)[O-])c2)C1=O, the displacement is reported as 115%.
With CC(=O)NC1=NC(=O)/C(=C\c2ccccc2Cl)S1 the displacement was 14%.
Work on COc1ccc(N2C(=O)NC(=O)/C(=C/c3ccc(-c4ccc([N+](=O)[O-])cc4Cl)o3)C2=O)cc1 yielded a displacement of 20.3%.
CCOC(=O)c1c(NC(=O)c2cccc(Cl)c2)sc(C(=O)Nc2cccc(C(F)(F)F)c2)c1C was tested, and the displacement was -3.3%.
Molecule FC(F)(F)c1cccc(NC(=S)NCc2ccc3c(c2)OCO3)c1 has a displacement of -6.8%.
Cc1ccccc1OCC(=O)Nc1ccc2c3c(cccc13)CC2 showed a displacement of 107%.
O=C(Nc1cccnc1)c1ccc(-c2ccc(Br)cc2)o1 was tested, and the displacement was -5.1%.
In the case of CCc1ccccc1NC(=O)c1c(NC(=O)c2ccccc2Br)sc2c1CCC2, the displacement is reported as -4.1%.
O=C(c1cccc(F)c1)N1CCN(c2ccccc2)CC1 gave a displacement of -5.4%.
Work on COc1ccccc1-c1coc2cc(OC(=O)c3ccc(Cl)cc3Cl)ccc2c1=O yielded a displacement of 63.9%.
With CCOC(=O)c1ccc(NC(=O)/C=C/c2ccc(Cl)cc2)cc1 the displacement was 16.8%.
In the case of CCOc1ccc(-c2cc(C(=O)NN)c3ccccc3n2)cc1, the displacement is reported as -18%.
In the case of Cc1ccc(C(=O)O)cc1N1C(=O)c2ccccc2C1=O, the displacement is reported as 7%.
For O=[N+]([O-])c1cccc(S(=O)(=O)NCc2ccccc2)c1, the displacement was -3.3%.
Molecule Cc1ccc(-c2nc3ncccc3o2)cc1NC(=O)/C=C/c1ccco1 has a displacement of 116%.
